In PubChem BioAssay (EPA / NIEHS):
Inconclusive results are not listed. Calls of active or inactive are those of the source. The calls were made as follows: active = hit-call score of the fitted dose curve at least 0.9, where 1 is the maximum; inconclusive = response in the unintended direction; inactive = score below 0.9.

Tested on: not listed separately
Assay: ACEA_ER_AUC_viability: ACEA Biosciences xCELLigence Real-Time Cell Analysis on Estrogen Receptor Agonism for Viability (AID 2283782);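 also: hit means loss of impedance signal meaning reduced cell growth or viability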
Method in brief: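 Viability endpoint: reduced impedance area under the curve relative to DMSO, recorded by real-time electrode sensing over ~80 h of continuous exposure. Duplicate plates of T47D in hormone-depleted medium; eight concentrations, 1:4 dilutions, 100 uM maximum.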

Structure (SMILES) | outcome | AC50
COc1ccc(O)cc1 | inactive | –
CC1(C)C(=O)N(Br)C(=O)N1Cl | inactive | –
CCCCCCCCCCCCCCCC(=O)OC[C@H](O)[C@H]1OC(=O)C(O)=C1O | – | 39.2 µM (active)
CCCOCC(C)O (stereo not drawn) | inactive | –
CN(C)C(=N)N=C(N)N | inactive | –
CCCCc1ccc(N)cc1 | inactive | –
O=C1CCc2ccccc2O1 | – | 38 µM (active)
CCCCNC(=O)NS(=O)(=O)c1ccc(C)cc1 | inactive | –
CC(CCO)CCCC(C)(C)O (stereo not drawn) | – | 50.5 µM (active)
BrC1CCC(Br)C(Br)CCC(Br)C(Br)CCC1Br (stereo not drawn) | – | 8.63 µM (active)
NCCCN1CCOCC1 | inactive | –
CC(CCO)CCc1ccccc1 (stereo not drawn) | – | 50 µM (active)
CCCCCCCCCCCCCOS(=O)(=O)O | – | 73.8 µM (active)
CC(=O)OCC=Cc1ccccc1 | inactive | –
CCC(=O)OCc1ccccc1 | inactive | –
CC(C)c1ccc(C(C)C)cc1 | inactive | –

Structure (SMILES) | outcome | AC50
O=Nc1ccc(Nc2ccccc2)cc1 | – | 11.1 µM (active)
CC(C)(C)NC(N)=O | inactive | –
CCC/C=C/C=O | inactive | –
c1ccc2[nH]ccc2c1 | inactive | –
C=C[Si](OCC)(OCC)OCC | inactive | –
O=C[C@@H](O)[C@H](O)[C@H](O)CO | inactive | –
OCC(CO)(CO)COCC(CO)(CO)CO | inactive | –
CCC(=O)/C=C/C1C(C)=CCCC1(C)C (stereo not drawn) | inactive | –
CO[Si](CCCn1c(=O)n(CCC[Si](OC)(OC)OC)c(=O)n(CCC[Si](OC)(OC)OC)c1=O)(OC)OC | – | 21.7 µM (active)
[Ca+2] | inactive | –
C[Si](O[Si](C)(C)C)O[Si](C)(C)C | inactive | –
Cc1ccc2ccccc2n1 | inactive | –
CCCCCNCCCCC | inactive | –
O=C1CCCCCCCCCCOCCCCO1 | – | 55.4 µM (active)
CCCCCCCCCCN | – | 45.2 µM (active)

Target: AR (gene 367) (UniProt P10275)
Sequence (P10275 whole entry, looked up): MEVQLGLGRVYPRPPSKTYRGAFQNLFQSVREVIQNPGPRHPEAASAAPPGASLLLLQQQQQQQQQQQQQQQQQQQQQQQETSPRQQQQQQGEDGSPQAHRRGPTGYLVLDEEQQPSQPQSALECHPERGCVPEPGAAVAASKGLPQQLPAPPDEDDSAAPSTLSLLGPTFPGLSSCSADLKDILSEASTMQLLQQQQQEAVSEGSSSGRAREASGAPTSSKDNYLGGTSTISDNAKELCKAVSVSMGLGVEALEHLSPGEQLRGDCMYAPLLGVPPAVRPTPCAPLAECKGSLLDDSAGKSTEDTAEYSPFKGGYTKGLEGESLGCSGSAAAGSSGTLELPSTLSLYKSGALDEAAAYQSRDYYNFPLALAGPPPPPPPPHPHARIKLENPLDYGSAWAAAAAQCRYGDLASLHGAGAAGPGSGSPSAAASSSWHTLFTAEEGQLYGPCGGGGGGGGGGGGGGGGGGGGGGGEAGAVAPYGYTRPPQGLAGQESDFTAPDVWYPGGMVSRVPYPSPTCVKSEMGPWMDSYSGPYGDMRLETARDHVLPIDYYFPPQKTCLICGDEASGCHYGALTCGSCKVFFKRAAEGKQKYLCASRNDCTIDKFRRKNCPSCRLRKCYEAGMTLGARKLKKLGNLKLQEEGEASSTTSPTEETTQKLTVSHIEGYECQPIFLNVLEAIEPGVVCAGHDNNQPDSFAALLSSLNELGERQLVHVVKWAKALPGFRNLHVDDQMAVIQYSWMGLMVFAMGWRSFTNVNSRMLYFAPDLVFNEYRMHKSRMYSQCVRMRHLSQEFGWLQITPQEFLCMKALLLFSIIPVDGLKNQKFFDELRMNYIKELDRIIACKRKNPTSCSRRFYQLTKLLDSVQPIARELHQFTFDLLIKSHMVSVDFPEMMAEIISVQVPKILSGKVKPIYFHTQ
Assay: ACEA_AR_agonist_80hr: ACEA Biosciences xCELLigence Real-Time Cell Analysis on Androgen Receptor Agonism for Proliferation (AID 2283783);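 also: hits increase impedance growth signal above DMSO baseline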
Method in brief: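 Eight concentrations, 1:4 serial dilution from a 100 uM final top, in biological duplicate. Impedance-based real-time growth of 22Rv1 cells after overnight baseline, recorded hourly and read at 80 hours. Controls: testosterone, MG132, assay media.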

Structure (SMILES) | outcome | AC50
CCCOCC(C)O (stereo not drawn) | inactive | –
CCCCCCCCCCCCCOS(=O)(=O)O | inactive | –
O=Nc1ccc(Nc2ccccc2)cc1 | inactive | –
O=c1cc(-c2ccccc2)oc2cc(O)cc(O)c12 | – | 0.0729 µM (active)
C[Si](O[Si](C)(C)C)O[Si](C)(C)C | inactive | –

Target: AR (gene 367) (UniProt P10275)
Assay: ACEA_AR_antagonist_80hr: ACEA Biosciences xCELLigence Real-Time Cell Analysis on Androgen Receptor Antagonism for Proliferation (AID 2283787);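 also: 22Rv1 human prostate cancer cells with growth followed by electrical impedance; hits lower the impedance growth signal relative to DMSO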
Method in brief: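 Impedance-based real-time growth of 22Rv1 prostate cells, read 80 h after dosing. Eight concentrations, 1:4 series, top 100 uM final (0.5% DMSO), n = 2; signal decrease scored against DMSO.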

Structure (SMILES) | outcome | AC50
COc1ccc(O)cc1 | inactive | –
CCCCCCCCCCCCCCCC(=O)OC[C@H](O)[C@H]1OC(=O)C(O)=C1O | – | 7.84 µM (active)
CCN(CC)c1ccc(C(=C2C=CC(=[N+](CC)CC)C=C2)c2ccc(S(=O)(=O)O)cc2S(=O)(=O)[O-])cc1 | inactive | –
BrC1CCC(Br)C(Br)CCC(Br)C(Br)CCC1Br (stereo not drawn) | inactive | –
NCCCN1CCOCC1 | inactive | –
O=Nc1ccc(Nc2ccccc2)cc1 | inactive | –
CCC/C=C/C=O | inactive | –
c1ccc2[nH]ccc2c1 | inactive | –
CCCCC[Si](OCC)(OCC)OCC | inactive | –
O=C[C@@H](O)[C@H](O)[C@H](O)CO | inactive | –
O=c1cc(-c2ccccc2)oc2cc(O)cc(O)c12 | inactive | –
C[Si](O[Si](C)(C)C)O[Si](C)(C)C | inactive | –
